The sample as a whole holds a higher share of hits than the screen did.
ST2 IL33 inh – inhibitors of human ST2 (IL1RL1) binding to IL-33; Q01638; AlphaLISA ST2-Fc/biotin-IL-33 interaction, 1 h; inhibition, % for hits at 17 µM; 78,000 compounds, 2.3% hits; AID 1259354; in the data active = inhibition above about 30%
Target sequence (Q01638 whole entry, looked up): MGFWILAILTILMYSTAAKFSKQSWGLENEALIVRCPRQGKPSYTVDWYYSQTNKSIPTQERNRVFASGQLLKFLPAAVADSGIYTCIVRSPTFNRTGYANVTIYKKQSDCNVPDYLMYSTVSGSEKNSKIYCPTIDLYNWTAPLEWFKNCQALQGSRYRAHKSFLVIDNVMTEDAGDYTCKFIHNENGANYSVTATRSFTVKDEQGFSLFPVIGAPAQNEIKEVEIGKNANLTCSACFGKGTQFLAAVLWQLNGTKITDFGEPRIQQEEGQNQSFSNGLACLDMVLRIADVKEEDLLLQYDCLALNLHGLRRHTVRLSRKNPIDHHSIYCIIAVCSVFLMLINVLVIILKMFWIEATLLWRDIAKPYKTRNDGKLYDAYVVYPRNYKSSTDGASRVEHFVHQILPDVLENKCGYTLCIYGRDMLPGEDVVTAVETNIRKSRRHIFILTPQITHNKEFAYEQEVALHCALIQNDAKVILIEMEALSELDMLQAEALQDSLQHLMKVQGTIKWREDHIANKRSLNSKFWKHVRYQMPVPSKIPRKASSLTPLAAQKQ
Of the large screens only hits and unclear results are named; the others gave an inactive call; ! = not active in a repeat.

Cc1cc(C)n(-c2nc3ccccc3[nH]c2=O)n1	ST2 IL33 inh 46.0%
c1ccc(N2CCN(C3CCCN(Cc4ccn[nH]4)C3)CC2)cc1 (stereo not given)	none
CCN1/C(=C\C(=O)c2cccc([N+](=O)[O-])c2)Sc2ccccc21	none
CCc1cccc(NC2CC(=O)N(c3cccc(Cl)c3)C2=O)c1 (stereo not given)	none
COc1cccc(Nc2ncnc3sc4c(c23)CCCC4)c1	none
CCOC(=O)N1CCN(C(=O)c2ccc(N3CCC(NCCc4cccs4)CC3)cc2)CC1	none
Cc1cccc(C)c1NS(=O)(=O)c1ccc2c(c1)CCC(=O)N2	none
COc1ccc(C2SCCN2S(=O)(=O)c2ccc(C)cc2)cc1[N+](=O)[O-] (stereo not given)	none
O=C(CCCCCN1C(=O)c2ccccc2C1=O)Nc1ccc(Cl)cc1	none
COc1ccc(/C=C2\C=C(c3ccc(Br)cc3)OC2=O)cc1[N+](=O)[O-]	none
Cc1ccc(NCN2C(=O)S/C(=C/c3ccccc3)C2=O)cc1Cl	none
CC(Cc1cccnc1)NC(=O)c1cc(Cn2cnc3ccccc32)on1 (stereo not given)	none
Cc1ccc(N=C2c3cc([N+](=O)[O-])ccc3-c3ncccc32)cc1	none
Cc1ccc(/C=C2\N=C(c3ccc(I)cc3)OC2=O)o1	ST2 IL33 inh 47%
CC(C)c1cc(N2CCCC3(CC2)CNC(=O)O3)nc(C(F)(F)F)n1 (stereo not given)	none
Cc1cc(C)n(-c2n[nH]c(=O)c3ccccc23)n1	none
Cc1ccc(/C=C2\C(=O)Nc3ccc(Br)cc32)o1	ST2 IL33 inh 30.0%
COc1ccc(CCNC(=O)CC(c2ccccc2)c2ccccc2)cc1OC	none
COc1ccc(N(CC(=O)Nc2ccc(F)cc2)S(=O)(=O)c2ccccc2)c(OC)c1	none
O=C(c1ccc2nc3sc4c(c3c(=O)n2c1)CCCC4)N1CCN(c2ccccc2)CC1	ST2 IL33 inh 31%
O=C(Nc1nc(-c2ccccn2)cs1)c1ccc(C(=O)c2ccccc2)cc1	none
Cc1ccc(N2CCOC2=O)c(-c2cc(N)nc3[nH]ccc23)c1	none
CC1(C)CC(=O)C2=C(C1)NC1=C(C(=O)CC(C)(C)C1)C2c1ccccc1	none
CCCN1CCN(c2ncnc3sc(C(=O)O)c(C)c23)CC1	none
C[C@@H]1C(=O)O[C@H]2[C@H]1CC[C@@]1(C)Cc3sc(NC(=O)c4ccc(N(C)C)cc4)nc3[C@@H](C)[C@H]21	none
COc1ccc(Cn2c(CNS(=O)(=O)c3ccc(C(C)(C)C)cc3)nc3cccnc32)cc1	none
C#CCOc1c(Br)cc(C=O)cc1OCC	none
CCOC(=O)N1CCN(C(=O)c2ccc(N3CCC(NCCc4ccncc4)CC3)cc2)CC1	none
O=[N+]([O-])c1cccc(-c2noc([C@@H]3C[C@@H](O)CN3Cc3ccc(Cl)cc3)n2)c1	none
COc1ccc(-c2ccc(C(C)=O)cc2)cc1	none
O=[N+]([O-])c1ccc(N2CCN(Cc3ccc(Br)s3)CC2)cc1	ST2 IL33 inh 36.0%
CNc1nc2c(C)cccn2c(=O)c1C=NCCO	ST2 IL33 inh 83%
O=c1oc(-c2ccccc2Cl)nc2ccc(Br)cc12	none
O=C(NCCc1ccccc1)c1ccc2nc3sc4c(c3c(=O)n2c1)CCCC4	none
O=C(c1ccccc1Cl)N1CCN(c2ccc([N+](=O)[O-])c(N3CCOCC3)c2)CC1	none
CCc1nc2c(c3c1[nH]c1ccccc13)C(=O)CC(C)(C)C2	none
CCNc1ncnc2sc3c(c12)CCCC3	none
O=C(C1c2ccccc2C(=O)N2CCc3ccccc3C12)N1CCN(c2ccccc2F)CC1 (stereo not given)	none
C1=CC2C(C1)C1CC2C2C1N=NN2c1ccccc1 (stereo not given)	none
O=[N+]([O-])c1ccc(N2CCN(CCO)CC2)cc1	none
Cc1ccc(-n2c(=O)c3sccc3n(CC(=O)Nc3cccc(Cl)c3)c2=O)cc1F	none
Cc1cccc(N=Cc2cc3c(cc2[N+](=O)[O-])OCO3)c1C	ST2 IL33 inh 39%
CCOc1ccc(CN2CCc3ccccc3C2)cc1	none
COc1ccc(OC)c(C=Nc2ccc(S(N)(=O)=O)cc2)c1	none
COc1ccccc1N1CCN(C2CC(=O)N(c3ccc(C(=O)O)cc3)C2=O)CC1 (stereo not given)	none
CC[C@H]1CN(C(=O)NC2CCCCC2)CC[C@H]1CC(=O)Nc1ccccc1	none
Brc1ccc(CSc2nnc3c(n2)[nH]c2ccccc23)cc1	none
CC(C)(C)C1CCc2c(sc3c2C(=O)NC(c2ccccc2F)N3)C1 (stereo not given)	none
O=S(=O)(Cc1noc([C@@H]2C[C@@H](O)CN2Cc2cc3ccccc3o2)n1)c1ccc(F)cc1	none
CCCC(=O)NCCc1nc2ccccc2n1C(C)C	none
Cc1ccc(NCCC(=O)c2ccc(C)o2)cc1	ST2 IL33 inh 31.0%
Cc1nn(-c2ccccc2)c2c1C(c1ccncc1)C(C#N)=C(N)O2 (stereo not given)	ST2 IL33 inh 38%
CN(C)S(=O)(=O)c1cc([N+](=O)[O-])ccc1N1CCCCCC1	none
Cc1c(Cc2ccccc2)c(NCCCO)n2c(nc3ccccc32)c1C#N	none
COc1ccc2oc(=Nc3ccccc3F)c(C(=O)NC(C)=O)cc2c1	none
CCOc1ccc(N2C(=O)/C(=C\c3ccccc3OC)N=C2c2ccc(OC)c(OC)c2)cc1	ST2 IL33 inh 39%
O=C(CN1N=NC2C(=O)N(c3ccc(Cl)cc3)C(=O)C21)Nc1cccc(Cl)c1 (stereo not given)	none
O=C1c2sc3nnc(-c4cccs4)c(=O)n3c2C(=O)N1Cc1ccccc1	none
CC1CCC(NC(=O)C2(C)CCC(=O)N2Cc2ccc3c(c2)OCO3)CC1 (stereo not given)	none
CC(C)(C)c1ccc(-c2cc(C[C@H]3CNCC[C@H]3CC(=O)NCc3ccc(F)cc3)no2)cc1	none
COc1cc(OC)c(C=Nc2cc([N+](=O)[O-])ccc2C)cc1Br	none
COc1ccc(Br)cc1C1C(C#N)=C(N)Oc2c1c(C)nn2-c1ccccc1 (stereo not given)	none
CCN1CC(=NS(=O)(=O)c2ccc(C)cc2)N(CC)C1=O	none
CCC(=O)N1CCc2cc(Br)cc(S(=O)(=O)CCC(=O)N3CCOCC3)c21	none
Clc1ccc2c(c1)C1CC(c3ccccc3)=NN1CO2 (stereo not given)	none
COc1cc(/C=C(\C#N)c2nc3ccccc3s2)cc(OC)c1OC	ST2 IL33 inh 34%
O=C(NCCc1ccccc1)c1nn2c(c1Cl)NC(c1ccco1)CC2C(F)(F)F (stereo not given)	none
COc1ccc(CNC(=O)C2CCN(Cc3ccccc3OC)CC2)cc1	none
CC1(C)[C@H]2CC=C(CN3CCN(c4ccc([N+](=O)[O-])cc4)CC3)[C@@H]1C2	ST2 IL33 inh 42%
O=c1[nH]c(Nc2ccccc2)nnc1Cc1ccc(Cl)cc1	none
COc1ccccc1N1CCN([C@@H]2[C@H](O)[C@H](CO)O[C@@H]2CNS(=O)(=O)c2ccc(C)cc2)CC1	ST2 IL33 inh 73.0%
COc1ccc2[nH]c3c(c2c1)CCn1c-3nc2sc3c(c2c1=N)CCCC3	ST2 IL33 inh 34.0%
C[C@@H]1O[C@@H](Nc2ccc(Cl)cc2[N+](=O)[O-])[C@H](O)[C@H](O)[C@H]1O	none
Cc1ccc(S(=O)(=O)N2CCN(c3nc(-c4ccc(C)o4)cs3)CC2)cc1	ST2 IL33 inh 37.0%
CSC1=N/C(=C\c2cc3c(cc2Br)OCO3)C(=O)S1	none
CCCCNC(=O)CCS(=O)(=O)c1cc(Br)cc2c1N(C(=O)CC)CC2	none
Cc1cccc(N=c2oc3ccc(Br)cc3cc2C(N)=O)c1	none
COc1cc(C=C2C(=O)OC(C)(C)OC2=O)cc(Cl)c1O	none
O=C(C1CCN(S(=O)(=O)c2cccs2)CC1)N1CCN(c2ccc(F)cc2)CC1	none
CCOc1ccc(C(=O)Nc2nc3ccc4sc(C)nc4c3s2)cc1	none
CCc1nc2nc(C)[nH]n2c(=O)c1NC(=O)Nc1cccc(C)c1	none
O=C(CCn1nnc2ccccc21)N1CCCC(O)(CO)CC1 (stereo not given)	none
CCCOc1ccc2oc(=O)c3c(c2c1)CCCN3C(=O)CN1CCCC(C(=O)OCC)C1 (stereo not given)	none

Source: PubChem BioAssay
